# This is a sample that favours compounds with a hit; in the whole collection about 12% have one here.
# JMJD2A Tudor inh – inhibitors of human JMJD2A Tudor domain; O75164; 390,000 compounds, 4.4% hits; Potency, µM (series often up to 114 µM), most hits filed as inhibitors; AID 504339; AlphaScreen JMJD2A-Tudor / H3K4me3 peptide binding; note: nearly all actives have a fitted effect of over 50% in size
# G9a block – inhibitors of human histone lysine methyltransferase G9a. Q96KQ7. G9a H3K9 monomethylation, AlphaScreen, 2 h. Potency, µM (top dose mostly 102 µM), usual class: inhibitors. 350,000 compounds, 8.8% hits. AID 504332; note: nearly all actives have a fitted effect of over 75% in size
# Target sequence (Q96KQ7 913-1193 limits assumed): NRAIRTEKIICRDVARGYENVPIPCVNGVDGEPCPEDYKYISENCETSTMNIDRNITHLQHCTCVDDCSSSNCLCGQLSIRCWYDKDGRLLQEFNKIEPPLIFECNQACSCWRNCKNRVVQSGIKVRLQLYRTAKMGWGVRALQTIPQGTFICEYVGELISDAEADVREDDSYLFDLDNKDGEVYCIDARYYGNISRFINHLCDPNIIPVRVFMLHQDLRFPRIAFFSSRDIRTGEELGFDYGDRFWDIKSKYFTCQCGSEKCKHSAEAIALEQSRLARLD
#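 Readings reflect AlphaScreen signal from monomethyl-H3K9 antibody detection. HMT at 20 nM; substrate b-H3K9 500 nM; cofactor SAM 20 uM; 2 h RT reaction; compounds tested as titrations in qHTS with 15 min preincubation.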
# Sfp PPTase inh – blocks B. subtilis Sfp PPTase activity; 310,000 compounds, 3.5% hits; Biochemical Sfp PPTase activity, qHTS; Potency, µM, hits mostly inhibitors;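 note: the enzyme is Sfp with the accession as filed and its product quenches rhodamine fluorescence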
#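 With Hepes-Na pH 7.6 buffer containing 10 mM MgCl2, Sfp (15 nM) modified BHQ-2-YbbR (12.5 uM) using rhodamine-CoA (5 uM). Two reads 30 minutes apart at 525/598 nm yielded each well's rate.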
# BAZ2B inh – BAZ2B (human) inhibition; Q9UIF8; AlphaScreen BAZ2B-H3K14Ac peptide displacement; Potency, µM (doses to about 114 µM), actives largely listed as inhibitors; 360,000 compounds, 4.4% hits; AID 504333; note: nearly all actives have a fitted effect of over 60% in size
#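 Compounds, titrated to a top concentration of 110 uM, were incubated 30 min at room temperature with preformed BAZ2B/acetyl-K14 H3 peptide complex (50 nM each). Proximity signal was measured by AlphaScreen after 20 min with beads.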
# HP1b chromo inh – HP1-beta chromodomain-methylated histone interaction inhibition; P83916; AlphaScreen HP1-beta / biotin-H3K9me3 peptide binding; Potency, µM (top dose mostly 114 µM), most hits filed as inhibitors; 390,000 compounds, 0.56% hits; AID 540317; note: nearly all actives have a fitted effect of over 70% in size
# Target sequence (P83916 whole entry, looked up): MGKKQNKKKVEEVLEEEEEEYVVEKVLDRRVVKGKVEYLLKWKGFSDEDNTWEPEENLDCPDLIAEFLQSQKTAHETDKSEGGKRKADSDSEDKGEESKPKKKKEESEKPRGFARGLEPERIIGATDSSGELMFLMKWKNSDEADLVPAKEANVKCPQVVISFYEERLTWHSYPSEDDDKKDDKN
#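 Compound inhibition of the preformed complex between 50 nM HP1-beta and 50 nM biotinylated H3K9me3 peptide was read by AlphaScreen. Buffer was PBS pH 7.4 with 0.01% Tween-20. Incubations ran 30 min at room temperature, with 10 ug/mL donor/acceptor beads.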
# L3MBTL1 inh – inhibitors of human L3MBTL1; 230,000 compounds, 0.66% hits; Potency, µM (titrated, usually from 57.1 µM), actives largely listed as inhibitors; Q9Y468; AlphaScreen L3MBTL1–H3K9me1 peptide binding; note: nearly all actives have a fitted effect of over 60% in size
#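 L3MBTL1 (50 nM) pre-complexed 30 min with biotinylated H3(1-15)K9me1 peptide (75 nM), then compounds added for 30 min at room temperature; AlphaScreen streptavidin donor/nickel chelate acceptor beads (10 ug/mL final) read after 30 min dark incubation.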
# Numbers stand for hits; i = inactive; ? = inconclusive; nt = no result given; ! = a repeat was not active; [ ] = another dose, or the depositor's remark. Calls come from the whole dose curve; as a rule, active = well fitted curve in the direction sought with a large enough effect; inconclusive = small, poorly fitted or top-dose-only effect, or another doubt; inactive = no such curve, though single readings can be large; an effect the other way counts as inactive or inconclusive.
SMILES,JMJD2A Tudor inh,G9a block,Sfp PPTase inh,BAZ2B inh,HP1b chromo inh,L3MBTL1 inh
COc1ccccc1N1CCN(c2ccc([N+](=O)[O-])cc2Cl)CC1,?,3.16µM,i,?,?,i
O=c1c2ccccc2ncn1Cc1ccc2c(c1)OCO2,i,i,i,i,i,i
COc1ccc(CCNC(=O)C(=O)c2c[nH]c3ccccc23)cc1,nt,i,i,nt,nt,nt
Cc1ccccc1-n1nc2c(c1NC(=O)c1ccco1)CS(=O)(=O)C2,i,i,i,i,i,nt
O=S(=O)(Nc1cccc2ccccc12)c1ccc2ccccc2c1,79µM,nt,nt,nt,?,nt
CC(C)NC(=O)N1CCC2(CC1)CCN(C(=O)c1cnccn1)CC2,nt,i[12.7 µM],i,nt,nt,nt
CC(C)(C)OC(=O)NCCc1nnc(SCC(=O)Nc2cccc(Cl)c2)o1,i,nt,i,i,i,i
CC1CCN(C(=O)CC2C(=O)Nc3c2c(=O)n(C)c(=O)n3Cc2ccccc2)CC1 (stereo not given),i,8.9µM,i,i,i,i
O=C(CNC1CCCCC1)Nc1cccc(C(F)(F)F)c1,i,nt,i,i,i,i
O=C1NC(c2ccccc2O)Nc2ccccc21 (stereo not given),i,nt,i,i,i,i
CCOC(=O)N1CCC(NC(=O)CCCN2C(=O)CSc3ncccc32)CC1,i,i,i,i,i,nt
O=C(NCC1CCCO1)C(=O)N/N=C\c1ccc2c(c1)OCO2 (stereo not given),i,?,i,i,i,nt
CCN(CC(=O)Nc1c(F)cccc1F)C(=O)c1cccc(S(=O)(=O)N(C)c2ccccc2)c1,i,i[12.7 µM],nt,i,i,i
O=S(=O)(Nc1ncccn1)c1ccc(NC(=S)Nc2ccc(Cl)cc2)cc1,i,nt,40µM,i,i,i
COc1ccc2[nH]c3c(c2c1)CCN1C(=O)N([C@@H](C)C(=O)NCc2ccc(F)cc2)C(=O)[C@]31C,i,?,i,i,i,nt
Cc1ccc(C(=O)Nc2ncn[nH]2)cc1,?,?,i,50.1µM,i,i
c1ccc(-c2nnc3sc(Cc4cccs4)nn23)cc1,i,?,i,i,i,i
O=C(CSc1nnc(Nc2ccccc2)s1)Nc1ccc(S(=O)(=O)N2CCOCC2)cc1,i,8.91µM,i,i,i,nt
Cc1ccc(S(=O)(=O)c2cnc3cc(C)nn3c2N)cc1,i,i,i,i,i,i
O=C(O)c1ccc(/C=C/c2ccc3cccc(O)c3n2)cc1,i,?,40µM,i,i,nt
Cc1cc(N/N=C/c2ccc(N(C)C)cc2)nc(NCc2ccccc2)n1,?,i,20µM,12.6µM,i,?
CCn1c2ccccc2c2cc(N)ccc21,?,5.62µM,i,i,?,i
O=C(COC(=O)c1ccc(O)cc1O)NC(=O)Cc1ccccc1,i,nt,nt,nt,i,nt
CCOC(=O)C1CCN(C(=O)CS(=O)Cc2nc(-c3ccc(C)cc3)oc2C)CC1 (stereo not given),i,28µM,?,i,i,i
CCc1nnc(NC(=O)CN2CCN(c3nc(-c4ccccc4)cs3)CC2)s1,?,50µM,i,?,i,i
SMILES,JMJD2A Tudor inh,G9a block,Sfp PPTase inh,BAZ2B inh,HP1b chromo inh,L3MBTL1 inh
CCOc1ccc(NC(=O)N(CCN2CCOCC2)Cc2ccc3c(c2)CCCN3CC)cc1,56.2µM,i[0.501 µM],i,44.7µM,?,i
Cc1ccc(CN2CCN(/N=C/c3cccs3)CC2)cc1,i,?,i,45µM,?,i
COc1ccc(CCNC(=O)c2ccc(OCC(=O)N3CCOCC3)c(OC)c2)cc1,i,8.9µM,nt,i,i,i
O=C(CSCC(=O)N1CCOCC1)Nc1nc(-c2ccccc2)cs1,i,i,i,i,i,nt
N#C/C(=C\c1ccc[nH]1)C(=O)Nc1ccccc1[N+](=O)[O-],i,i,i,i,i,nt
Cc1nc(N2CCN(Cc3ccc4c(c3)OCO4)CC2)c2oc3ccccc3c2n1,?,nt,nt,nt,i,nt
COCCn1nnnc1C(c1cccc(C(F)(F)F)c1)N1CCN(Cc2ccccc2)CC1 (stereo not given),i,50µM,i,?,i,nt
CN(C)CCCN(C(=O)c1ccc(S(=O)(=O)N2CCCCCC2)cc1)c1nc2c(F)cc(F)cc2s1,?,45µM,nt,?,i,i
NC(=O)c1c(NC(=O)c2noc3c2CCCC3)sc2c1CCCC2,79µM,1.8µM,nt,i,?,nt
COc1cccc(COCC(O)Cn2cnc3cc(C)c(C)cc32)c1 (stereo not given),3.5µM,6.3µM,i,?,?,nt
Oc1ccc(-c2nc3ccccc3nc2-c2ccccc2)cc1,i,i,i,i,i,i
CCn1cc(C(=O)NCc2cccnc2)c2cc(OC)c(OC)cc2c1=O,i,11µM,i,i,i,i
COc1ccccc1-n1cnc2c(c1=O)c1nc3ccccc3nc1n2-c1ccc(C)c(C)c1,i,i,i,56µM,i,i
O=C1C(O)=CC(=C(c2ccccc2)c2ccccc2)c2ccccc21,14µM,nt,nt,nt,13µM,nt
O=C(O)c1ccc(N2CCN(C(c3ccccc3)c3ccccc3)CC2)c([N+](=O)[O-])c1,?,31.6µM,i,?,i,nt
COc1ccc(NC(=O)c2ccc(-c3ccc(-c4noc(C)n4)cc3C)cc2)cc1OCCN(C)C,nt,16µM,79µM,nt,nt,nt
CN(C)CCC=C1c2ccccc2C=Cc2ccccc21,i,14µM!,i,i,i,i
Cc1ccc2nc3c(nc2c1C)C(O)=C3O,i,12.6µM,i,i,?,nt
Cc1sc(NC(=O)C2CCCO2)c(C(N)=O)c1C (stereo not given),?,7.94µM,i,i,?,i
CCOc1ccc(NC(=O)Cn2cc(C(=O)c3ccc(C)c(C)c3)c(=O)c3cc(F)ccc32)cc1,i,i,nt,i,i,nt
Cc1ccc(N(CC(=O)N2CCN(c3cccc(Cl)c3)CC2)S(=O)(=O)c2c(C)noc2C)cc1,i,i,nt,nt,i,nt
COC(=O)c1c2c(nc3ccccc13)CCC2,i,?,i,i,i,nt
O=C(Nc1ccccc1N1CCOCC1)c1ccc([N+](=O)[O-])s1,?,nt,nt,nt,?,i
COc1ccc(COC(=O)N/N=C2/C[C@@H](O)[C@@H](O)[C@@H]3[C@@H]4C(=O)N(C[C@@H]5CCCO5)C(=O)[C@H]4CC[C@H]23)cc1,nt,nt,i,nt,nt,nt
COc1cc(NC(=O)C2=CC(c3cccs3)=NS(=O)(=O)N2C)cc(OC)c1OC,?,45µM,i,?,i,i
SMILES,JMJD2A Tudor inh,G9a block,Sfp PPTase inh,BAZ2B inh,HP1b chromo inh,L3MBTL1 inh
Cc1ccc(-n2[nH]c(=O)c(-c3ccccn3)c2C)cc1,i,i,i,45µM,i,i
Cc1cc(=O)[nH]c(N/N=C/c2ccco2)n1,i,i[2.33 µM],?,i,i,nt
COc1cccc(CN2CCN(C(=O)c3ccc(-c4ccccc4)cc3)CC2)c1,2.2µM,13µM,i,50µM,32µM,i
O=C(COC(=O)/C=C/c1ccco1)Nc1ccccc1,i,56µM,i,?,i,?
COc1ccc(CCN=C(N)NS(=O)(=O)c2ccc(F)cc2)cc1,i,i,i,i,i,nt
CCOc1nc(Nc2ccc(OC)c(Cl)c2)nc(N2CCN(c3ccc(OC)cc3)CC2)n1,35µM,11µM,i,11µM,?,nt
COc1ccccc1OCC(=O)N1CCCCCCC1,i,nt,i,i,i,i

# Bioassay records: PubChem BioAssay, National Center for Advancing Translational Sciences (NCATS)
